# This excerpt belongs to a sample that is enriched for the strongest signals.
# B1: MGL2 (Mus musculus), Q8JZN1 (protein)
# chain: MTMRYENFQNLEREEKNQEMRNGDKKGGMESPKFALIPSQSFLWRILSWTHLLLFSLGLSLLLLVVISVIGSQNSQLRRDLGTLRAILDNTTSKIKAEFQSLDSRADNFEKGISSLKVDVEDHRQELQAGRDLSQKVTSLESTLEKREQALKTDLSDLTDHVQQLETDLKALTCQLANLKNNGSEVACCPLHWTEHEGSCYWFSESEKSWPEADKYCRLENSHLVVVNSLEEQNFLQNRLANVLSWMGLTDQNGPWRWVDGTDFDKGFKNWRPLQPDNWHGHMLGGGEDCAHFSYDGRWNDDVCQRHYHWICETELGKASSAHSPQLIASVP
# Columns and labels:
# Experiment in all cases: glycan array binding signal (z-score within array); higher = stronger binding
# Details in all cases: glycan notation: IUPAC condensed, linker removed
# [1] = molecular target: Fuc(a1-2)Gal(b1-3)GlcNAc(b1-2)Man(a1-3)[Fuc(a1-2)Gal(b1-3)GlcNAc(b1-2)Man(a1-6)]Man(b1-4)GlcNAc(b1-4)[Fuc(a1-6)]GlcNAc
# How it was run: (§1)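 Glycan array binding is given as a within-array Z-score, which can be read as non-binding when negative. The arrays, 3228 of them, came from the Consortium for Functional Glycomics database and were retained only where the protein sequence was available. Z-scores were averaged across arrays of the same protein sequence at different concentrations or buffers and across linkers.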
# [2] = molecular target: Fuc(a1-2)Gal(b1-3)GlcNAc(b1-3)[Neu5Ac(a2-6)Gal(b1-4)GlcNAc(b1-6)]Gal(b1-4)Glc
# How it was run: as §1
# [3] = molecular target: Fuc(a1-2)Gal(b1-4)GlcNAc(b1-2)[Fuc(a1-2)Gal(b1-4)GlcNAc(b1-4)]Man(a1-3)[Fuc(a1-2)Gal(b1-4)GlcNAc(b1-2)Man(a1-6)]Man(b1-4)GlcNAc(b1-4)GlcNAc
# How it was run: as §1
# [4] = molecular target: Fuc(a1-2)Gal(b1-4)GlcNAc(b1-6)GalNAc
# How it was run: as §1
# [5] = molecular target: Fuc(a1-2)Gal6S(b1-3)GlcNAc6S
# How it was run: as §1
# [6] = molecular target: Fuc(a1-2)[Gal(a1-3)]Gal(b1-3)GlcNAc(b1-2)Man(a1-3)[Fuc(a1-2)[Gal(a1-3)]Gal(b1-3)GlcNAc(b1-2)Man(a1-6)]Man(b1-4)GlcNAc(b1-4)GlcNAc
# How it was run: as §1
# [7] = molecular target: Fuc(a1-2)[Gal(a1-3)]Gal(b1-3)GlcNAc(b1-6)GalNAc
# How it was run: as §1
# [8] = molecular target: Fuc(a1-2)[Gal(a1-3)]Gal(b1-4)GlcNAc
# How it was run: as §1
# [9] = molecular target: Fuc(a1-2)[Gal(a1-3)]Gal(b1-4)[Fuc(a1-3)]GlcNAc(b1-3)GalNAc
# How it was run: as §1
# [10] = molecular target: Fuc(a1-2)[GalNAc(a1-3)]Gal(b1-4)GlcNAc(b1-2)Man(a1-3)[Fuc(a1-2)[GalNAc(a1-3)]Gal(b1-4)GlcNAc(b1-2)Man(a1-6)]Man(b1-4)GlcNAc(b1-4)[Fuc(a1-6)]GlcNAc
# How it was run: as §1
# [11] = molecular target: Fuc(a1-2)[GalNAc(b1-3)]Gal
# How it was run: as §1
# Fuc(a1-4)GlcNAc = molecular target: Fuc(a1-4)GlcNAc
# How it was run: as §1
# [12] = molecular target: Gal(a1-3)Gal(b1-3)[Fuc(a1-4)]GlcNAc(b1-2)Man(a1-3)[Gal(a1-3)Gal(b1-3)[Fuc(a1-4)]GlcNAc(b1-2)Man(a1-6)]Man(b1-4)GlcNAc(b1-4)GlcNAc
# How it was run: as §1
# Gal(a1-3)GalNAc = molecular target: Gal(a1-3)GalNAc
# How it was run: as §1
# Gal(b1-3)Gal(b1-4)GlcNAc = molecular target: Gal(b1-3)Gal(b1-4)GlcNAc
# How it was run: as §1
# [13] = molecular target: Gal(b1-3)GlcNAc(a1-6)Gal(b1-4)GlcNAc
# How it was run: as §1
# [14] = molecular target: Gal(b1-3)GlcNAc(b1-3)Gal(b1-4)GlcNAc(b1-2)Man(a1-3)[Gal(b1-3)GlcNAc(b1-3)Gal(b1-4)GlcNAc(b1-2)Man(a1-6)]Man(b1-4)GlcNAc(b1-4)GlcNAc
# How it was run: as §1
# [15] = molecular target: Gal(b1-3)GlcNAc(b1-6)Gal(b1-4)GlcNAc
# How it was run: as §1
# [16] = molecular target: Gal(b1-3)GlcNAc(b1-6)GalNAc
# How it was run: as §1
# Gal(b1-4)Gal = molecular target: Gal(b1-4)Gal
# How it was run: as §1
# Gal(b1-4)Glc6S = molecular target: Gal(b1-4)Glc6S
# How it was run: as §1
# [17] = molecular target: Gal(b1-4)GlcNAc(a1-6)Gal(b1-4)GlcNAc
# How it was run: as §1
# [18] = molecular target: Gal(b1-4)GlcNAc(b1-2)[Gal(b1-4)GlcNAc(b1-4)]Man(a1-3)[Gal(b1-4)GlcNAc(b1-2)[Gal(b1-4)GlcNAc(b1-6)]Man(a1-6)]Man(b1-4)GlcNAc(b1-4)GlcNAc
# How it was run: as §1
# [19] = molecular target: Gal(b1-4)GlcNAc(b1-2)[Gal(b1-4)GlcNAc(b1-6)]Man(a1-6)[Gal(b1-4)GlcNAc(b1-2)Man(a1-3)]Man(b1-4)GlcNAc(b1-4)[Fuc(a1-6)]GlcNAc
# How it was run: as §1
# [20] = molecular target: Gal(b1-4)GlcNAc(b1-3)Gal(b1-3)GalNAc
# How it was run: as §1
# [21] = molecular target: Gal(b1-4)GlcNAc(b1-3)Gal(b1-4)[Fuc(a1-3)]GlcNAc(b1-3)Gal(b1-4)[Fuc(a1-3)]GlcNAc
# How it was run: as §1
# [22] = molecular target: Gal(b1-4)GlcNAc(b1-6)GalNAc
# How it was run: as §1
# [23] = molecular target: Gal3S(b1-4)[Fuc(a1-3)]GlcNAc
# How it was run: as §1
# Gal6S(b1-4)GlcNAc = molecular target: Gal6S(b1-4)GlcNAc
# How it was run: as §1
# GalNAc(a1-3)Gal = molecular target: GalNAc(a1-3)Gal
# How it was run: as §1
binder,measurement,setting,value
B1,glycan array binding signal (z-score),[1],-0.201
same,glycan array binding signal (z-score),[2],-0.188
same,glycan array binding signal (z-score),[3],-0.106
same,glycan array binding signal (z-score),[4],1.79
same,glycan array binding signal (z-score),[5],0.028
same,glycan array binding signal (z-score),[6],-0.255
same,glycan array binding signal (z-score),[7],0.323
same,glycan array binding signal (z-score),[8],-0.162
same,glycan array binding signal (z-score),[9],-0.252
same,glycan array binding signal (z-score),[10],-0.211
same,glycan array binding signal (z-score),[11],12.2
same,glycan array binding signal (z-score),Fuc(a1-4)GlcNAc,0.024
same,glycan array binding signal (z-score),[12],-0.193
same,glycan array binding signal (z-score),Gal(a1-3)GalNAc,-0.18
same,glycan array binding signal (z-score),Gal(b1-3)Gal(b1-4)GlcNAc,-0.137
same,glycan array binding signal (z-score),[13],0.067
same,glycan array binding signal (z-score),[14],-0.097
same,glycan array binding signal (z-score),[15],-0.035
same,glycan array binding signal (z-score),[16],2.02
same,glycan array binding signal (z-score),Gal(b1-4)Gal,-0.267
same,glycan array binding signal (z-score),Gal(b1-4)Glc6S,-0.225
same,glycan array binding signal (z-score),[17],-0.091
same,glycan array binding signal (z-score),[18],-0.247
same,glycan array binding signal (z-score),[19],-0.193
same,glycan array binding signal (z-score),[20],-0.14
same,glycan array binding signal (z-score),[21],-0.1
same,glycan array binding signal (z-score),[22],3.5
same,glycan array binding signal (z-score),[23],-0.228
same,glycan array binding signal (z-score),Gal6S(b1-4)GlcNAc,-0.276
same,glycan array binding signal (z-score),GalNAc(a1-3)Gal,1.48
